# Measurements reported in PubChem BioAssay (NCI).
# Several values for one entry are separate records, joined by “and”; a condition that tells them apart may be missing. Identical values can stand only once. About 83,000 compounds went through this panel and 20% of them were active in at least one assay; those are over-represented in the sample as a whole.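 Testing used 96-well plates and a 48-hour single-concentration exposure. Example: -40 means 40% of the starting cells died.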 Activity calls are given as the source filed them. How the source made its calls: active means growth percent below 10; inactive means the rest.
# System: HL-60(TB) leukemia
# Assay: NCI-60 one-dose screen, 48 h (100 = growth as untreated, 0 = no growth, -100 = all killed)
# Details: 10 µM unless noted
row,SMILES,growth
1,O=C(OCCBr)c1ccc(Cl)c([N+](=O)[O-])c1,81.7% (inactive)
2,O=[N+]([O-])c1ccc2[nH]cc(-c3c4ccsc4cc4[nH]c5ccc([N+](=O)[O-])cc5c34)c2c1,8.08% (active)
3,COC(=O)[C@]1(C)CCC[C@]2(C)[C@H]3C[C@H]4C(C(C)C)=C[C@]3(CC[C@H]21)[C@@H]1C(=O)N(CCC#N)C(=O)[C@@H]14,44.4% (inactive)
4,COc1cccc(Cn2c(-c3nonc3NC(C)=O)nc3ccccc32)c1,-2.59% (active)
5,Cc1ncc(CO)c(C(=O)O)c1O,84.2% (inactive)
6,Cc1ccc(-c2csc(NC(=O)CN3CCN(c4cc5c(cc4F)c(=O)c(C(=O)O)cn5C4CC4)CC3)n2)cc1,-56.3% (active)
7,COc1cc(NS(C)(=O)=O)ccc1Nc1c2ccccc2nc2c(C)cccc12,-29.5% (active) and -20.2% (active)
8,COc1cccc(CC(C)=C(c2ccc(OCCN(C)C)cc2)c2ccc(OCCN(C)C)cc2)c1,-62.5% (active)
9,CC(C)Cc1ccc(C(C)C(=O)NCc2ccc(Cn3c(=O)sn(CCCCl)c3=O)cc2)cc1 (stereo not drawn),102% (inactive) and -23.6% (active)
10,[2H]C1([2H])[C@H](C)O[C@H](C)C([2H])([2H])N1c1ccc(NC(=O)c2cccc(-c3ccc(OC(F)(F)F)cc3)c2C)cn1,56.3% (inactive)
11,Cc1cc(O)c(C(C)C)cc1N,83.9% (inactive) and 122% (inactive)
12,CCN(CC)C(Cl)=Nc1ccc(Cl)cc1,99.3% (inactive)
13,COc1cc(/C=C2\C(=O)N(Cc3ccc(Cl)cc3)c3ccccc32)cc(OC)c1OC,-13.5% (active)
